Source: PubChem BioAssay AID588463 (National Center for Advancing Translational Sciences (NCATS), 2011)
Out of some 1,200 compounds screened, about 15 (1%) were called active. Entries that show only a call come without a potency. Inconclusive results (about 7%) are left out. Calls come from the whole dose curve; as a rule, active = well fitted activation curve with a large enough effect; inconclusive = small, poorly fitted or top-dose-only effect; inactive = flat fitted curve, though single readings scatter. The full list was thinned out, with actives kept by preference.

The compounds below were run against Beta-2 adrenergic receptor (Homo sapiens) (UniProt P07550) (assay: qHTS assay of beta-arrestin-biased ligands of beta2-adrenergic receptor: Hit Validation). Conditions: cell-based beta-arrestin recruitment to beta2AR; Potency: activation; series mostly up to 46.1 µM.
Description: The concept of biased agonism is an emerging concept of molecular pharmacology which proposes that seven transmembrane receptors (7TMRs) or G protein-coupled receptors (GPCRs), exist in multiple signaling conformations and complexes and that ligands (either agonists or antagonists) can induce signaling biased responses for distinct signal transduction cascades.
Furthermore, accumulating evidence over the last decade has drawn attention to a novel function of beta-arrestins as signal transducers that scaffold various signaling molecules upon activation of 7TMRs. […] This beta-arrestin-biased signaling presumably leads to distinct physiological outcomes from those by G protein activation.
Additionally, the active receptor conformations which […] on this beta-arrestin signaling are likely different from those activating G protein signaling
The goal of this screening project will be to discover and optimize novel beta-arrestin-biased ligands for beta2-AR signaling. A luminescent cell-based assay for beta2-AR-mediated agonism, known as the Tango assay, has been validated in which ligand binding of a recombinant beta2-AR and subsequent recruitment of a recombinant beta-arrestin lead to the release of the transcriptional activator tTA, which upregulates transcription of a tTA-responsive luciferase gene.
NIH Molecular Libraries Probe Production Network [MLPCN]
NIH Chemical Genomics Center [NCGC]
PI: Bryan Roth (UNC) and Bob Lefkowitz (Duke)
NCGC Assay Protocol Summary:
Tango cells were dispensed into white, solid, tissue-culture-treated 1536-well plates at 1500 cells/well in DMEM, containing 1% fetal bovine serum (FBS). Then, 23 nL of compounds or DMSO were delivered to each well using a pin tool. Plates were incubated at 37 degrees C, 5% CO2 for 18 hr. Then 2.5 uL luminescent substrate mix (in-house prepared: 150 mM Tris-Cl, pH 7.6, 3 mM MgCl2, 1% Triton X-100, 5 mM DTT, 0.5 mM CoA, 0.15 mM ATP, 0.44 mM D-luciferin, final concentrations) was added to each well. Plates were then incubated for 15 minutes at room temperature, and subsequently measured on a ViewLux plate reader for luminescent signal using a clear filter with a 10 second exposure and 2x binning. The %Activity was determined from the corrected luminescence values.
Concentration-response curves were fitted to the signals arising from the resulting luminescence. The concentration-effect curves were then classified based on curve quality (r2), response magnitude and degree of measured activity, and compounds were subsequently categorized based on their curve class.
Keywords: biased agonism, beta2-AR, beta-arrestin, GPCR, 7TMR, Tango, luminescence, MLSMR, MLPCN, NIH Roadmap, qHTS, NCGC
Potency is the fitted concentration of half-maximal effect.

Sequence of Beta-2 adrenergic receptor (Homo sapiens) (P07550 whole entry, looked up): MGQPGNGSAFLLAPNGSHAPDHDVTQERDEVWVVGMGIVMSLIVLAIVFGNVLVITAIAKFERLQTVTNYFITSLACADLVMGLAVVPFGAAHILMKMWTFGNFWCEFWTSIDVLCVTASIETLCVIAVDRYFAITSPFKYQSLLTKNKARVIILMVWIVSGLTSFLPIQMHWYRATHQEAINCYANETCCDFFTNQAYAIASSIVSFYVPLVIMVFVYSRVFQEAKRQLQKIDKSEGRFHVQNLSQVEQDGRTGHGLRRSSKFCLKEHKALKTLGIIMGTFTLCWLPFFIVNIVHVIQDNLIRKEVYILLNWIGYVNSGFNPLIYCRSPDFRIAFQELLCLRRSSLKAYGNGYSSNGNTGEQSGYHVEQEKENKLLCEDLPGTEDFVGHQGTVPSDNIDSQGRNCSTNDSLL

| Structure (SMILES) | Potency |
| --- | --- |
| CNc1sc(C(=O)c2ccccc2F)c(N)c1-c1nc2ccccc2s1 | inactive |
| COc1ccc(/C=C(\C#N)C(=O)OCC(=O)NCc2ccccc2)cc1 | inactive |
| COc1ccc(C2=NN(C(=O)/C=C/c3ccccc3)C(c3ccccc3)C2)c(OC(C)=O)c1 (stereo unspecified) | inactive |
| COc1ccc(OCCCC(=O)Nc2nc(-c3ccccn3)cs2)cc1 | inactive |
| COc1ccc(N(C(=O)CCl)C(C)(C(=O)Nc2c(C)cccc2C)c2ccccn2)cc1 (stereo unspecified) | inactive |
| O=C(N/N=C/C(Br)=C\c1ccccc1)c1n[nH]c2c1CCC2 | inactive |
| O=C(CSc1cccc[n+]1[O-])c1cc2ccccc2o1 | inactive |
| O=C(COC(=O)c1cc(=O)c2ccccc2o1)Nc1ccc2ccccc2c1 | inactive |
| CCC1(C)Cc2ccccc2C(=S)N1 (stereo unspecified) | inactive |
| Cc1cccc(NNC(=S)Nc2c(C)cccc2C)c1 | inactive |
| CCNC(=S)N/N=C/c1sccc1C | inactive |
| CCOc1ccccc1N=Nc1c(C)[nH]n(C(N)=S)c1=O | inactive |
| O=C(Oc1c(Cl)cc(Cl)c2cccnc12)c1cccs1 | inactive |
| CC(=O)O[C@H]1C2OC(=O)C(C)=C2[C@@H]2OC(=O)[C@]3(CCC4OC41C)OC23 (stereo partly specified) | inactive |
| COc1ccc(CN2CCCC(C(=O)c3ccc(Cl)cc3)C2)cc1Cn1cccn1 (stereo unspecified) | inactive |
| CC(NC(=O)NNC(N)=S)(C(F)(F)F)C(F)(F)F | inactive |
| Cc1ccccc1NS(=O)(=O)c1ccc2oc(=O)ccc2c1 | inactive |
| COc1ccc(N(CC(=O)N2CCCC2)S(C)(=O)=O)cc1 | inactive |
| Cc1ccccc1NC(=O)c1c([N+](=O)[O-])c(C(C)(C)C)nn1C | inactive |
| C/C=C/C=N/NC(=O)CN(c1ccc(Br)cc1)S(=O)(=O)c1ccccc1 | inactive |
| COc1ccc(CN2CCCC(C(=O)c3ccc(SC)cc3)C2)cc1Cn1cccn1 (stereo unspecified) | inactive |
| Cc1ccc2nc(N3C(=O)CNC3=S)sc2c1 | inactive |
| O=C(N/N=C\C=C\c1ccco1)C1COc2ccccc2O1 (stereo unspecified) | inactive |
| C/C(=N\NC(=S)NC(C)C)c1ccccc1 | inactive |

| Structure (SMILES) | Potency |
| --- | --- |
| CCCC(=O)NC(c1ccc(OC)cc1)c1ccc2cccnc2c1O (stereo unspecified) | 4.11 µM (active) |
| CCCNC(=O)c1ccc(N2CCC3(CC2)CC(c2cccc(Br)c2)=NO3)c(NC(=O)c2ccc(Br)cc2)c1 | inactive |
| COc1ccc(Cl)cc1C(Nc1cccnc1)c1ccc2cccnc2c1O (stereo unspecified) | 16.4 µM (active) |
| Cc1ccc(-n2c(SCC(=O)NCc3ccco3)nc3c(sc4ccccc43)c2=O)cc1 | 13 µM (active) |
| C/C(CCC1CC(C)(C)OC1=O)=N\NC(N)=S (stereo unspecified) | inactive |
| Cc1cc(=O)n2cccc(O)c2n1 | inactive |
| Cc1cc(-c2n[nH]c(=S)n2/N=C/C(Cl)=C/c2ccccc2)n[nH]1 | inactive |
| Cc1nc2ccc(NC(=O)CS(=O)(=O)c3ccccc3)cc2s1 | inactive |
| Cc1ccc(C2C3=C(CC(C)(C)CC3=O)NC3=C2C(=O)c2ccccc23)cc1 (stereo unspecified) | inactive |
| CCOC(=O)c1cccc(NC(=O)c2cncc(Br)c2)c1 | inactive |
| O=C(NCCOc1cccnc1)C1CCC(=O)N(Cc2ccccc2F)C1 (stereo unspecified) | inactive |
| CCCCCOCC1CC(C/C(C)=N/NC(N)=S)C(=O)O1 (stereo unspecified) | inactive |
| CC(=O)Oc1ccc2cc(-c3ccccc3)c(=O)oc2c1 | inactive |
| S=c1[nH]c(-c2ccccc2)cn1/N=C/c1cccs1 | inactive |
| O=C(N/N=C/C(Br)=C/c1ccccc1)c1cnccn1 | inactive |
| CCCCOc1ccc(C(O)(CCC)CCN2CCOCC2)cc1 (stereo unspecified) | inactive |
| Cc1cccnc1NC(=S)Nc1ccc(Br)cc1Cl | inactive |
| Cc1nc(C)c(CC(=O)N/N=C/c2ccc(O)cc2)c(=O)[nH]1 | inactive |
| CC(=O)N1CCN(CC(=O)c2ccc(Br)cc2)CC1 | inactive |
| Cn1cccc1C(=O)NC(=O)CSc1cccc[n+]1[O-] | inactive |
| O=c1[nH]c(CSc2ccccn2)nc2c1cnn2-c1ccccc1 | inactive |
| COc1cc(CN2CCCCC2C(=O)Nc2ccc(Oc3ccccc3)nc2)ccc1O (stereo unspecified) | inactive |
| CS(=O)(=O)Nc1ccc(-c2cn3cccnc3n2)cc1 | inactive |
| CCC(=O)N1CCC2(CC1)Oc1ccc(Cl)cc1C(=O)C21CC(c2ccccc2)=NO1 (stereo unspecified) | 20.6 µM (active) |

| Structure (SMILES) | Potency |
| --- | --- |
| CCOc1ccc2nc(NC(=S)N(C)C)sc2c1 | inactive |
| CCOc1ccc(N(CC(=O)Nc2cccnc2)S(=O)(=O)c2ccc(C)cc2)cc1 | inactive |
| CCCCc1nnc(NC(=O)c2ccccc2OCc2c(C)noc2C)s1 | inactive |
| O=C(CN1CCN(Cc2ccccc2)CC1)c1ccc(Br)cc1 | inactive |
| Cc1ccc(C2(C)NC(=O)N(CC(=O)c3ccc4c(c3)OCCO4)C2=O)cc1 (stereo unspecified) | inactive |
| O=C(CNc1cccc(Cl)c1)c1ccc(Br)cc1 | inactive |
| CNC(=S)N/N=C1\CC(c2ccccc2)Oc2ccccc21 (stereo unspecified) | inactive |
| CCOC(=O)c1sc(NC(=O)CSc2nnc(C(C)C)n2C)nc1C | inactive |
| COc1ccccc1-[n+]1c(C)cc(/C=C2\Sc3ccccc3N2C)cc1C | inactive |
| CNC(=S)N/N=C(\C)c1ccccc1 | inactive |
| CCn1nnnc1SCC(=O)Nc1nc2ccc(OC)cc2s1 | inactive |
| C=CCNC(=S)N/N=C/c1ccc(-c2cc(Cl)ccc2Cl)o1 | inactive |
| COc1ccccc1NS(=O)(=O)c1cc(NC(=O)CNC(=O)c2ccc(C)s2)ccc1Cl | inactive |
| COCCNC(=S)N/N=C(\C)c1ccc(Cl)c(Cl)c1 | inactive |
| Cc1ccc(SCc2cc(=O)[nH]c(/N=C(\N)Nc3ccc(C)c(C)c3)n2)cc1 | inactive |
| COc1ccc(NC(=O)c2cc3c(-c4ccc(OC)c(OC)c4)nn(C)c3s2)cc1OC | inactive |
| CC(C)C(=O)COc1c2occc2cc2ccc(=O)oc12 | inactive |
| CCCCC(=O)/C=C/n1c(=S)oc2ccccc21 | inactive |
| COc1ccc2c(c1)c1ncn(CCN3CCCCC3)c(=O)c1n2C | inactive |
| O=C(/C=C/c1ccc(Cl)cc1)NC(=S)Nc1ccccc1C(=O)O | inactive |
| O=[N+]([O-])c1ccc(OCC(O)CN(C2CCCCC2)C2CCCCC2)cc1 (stereo unspecified) | inactive |
| Cc1cccc(NC(=S)NC2CCCC2)n1 | inactive |
| CCC(NC(C)C)C(O)c1ccc(O)c(O)c1 (stereo unspecified) | 2.06 µM (active) |
